# LASV entry inh: blocks Lassa virus binding or cell entry; AID 720533; Lassa virus pseudotyped entry inhibition, cell-based qHTS; Potency, µM (doses to about 49.2 µM), usual class: inhibitors; 18,000 compounds, 4.1% hits
# Marburg entry: inhibitors of Marburg virus binding or entry into cells; Marburg virus pseudotype entry/binding inhibition, cell-based; Potency, µM (highest dose often 49.2 µM), most hits filed as inhibitors; 18,000 compounds, 6.5% hits; AID 720532
# Hits are given with their value; i = inactive; ? = inconclusive; nt = no result given; ! = not active in a repeat; [ ] = another dose, or the depositor's remark. Rows were chosen to be rich in hits. Some 8% of all compounds tested hit in one or more screens of this group. Calls follow the shape of the full dose curve; tested in HEK293 cells.
SMILES,LASV entry inh,Marburg entry
CC(C)C[C@H](NC(=O)[C@H](CC(C)C)NC(=O)[C@H](Cc1ccccc1)NC(=O)[C@@H](N)CO)C(=O)N[C@@H](CCCN=C(N)N)C(=O)N[C@@H](CC(N)=O)C(=O)O,i,i
COc1ccccc1-c1nc(NCc2ccccc2)c2ccccc2n1,14.1µM,12.6µM
Nc1nc(Cl)nc2c1ncn2[C@@H]1O[C@H](CO)[C@@H](O)[C@H]1O,31.6µM!,?
COc1cc(NS(C)(=O)=O)ccc1Nc1c2ccccc2nc2ccccc12,3.16µM,?
O=S(=O)(CCOCc1ccc(-c2ccc3ncnc(Nc4ccc(OCc5cccc(F)c5)c(Cl)c4)c3c2)o1)c1ccccc1,i,i
O=C(Nc1ccc(Cl)cc1)Nc1ccc(Cl)c(Cl)c1,13µM,14µM
Cc1ccc(CN2[C@@H](CC(C)C)COc3c(Cl)cccc3S2(=O)=O)cc1,i,i
COc1c2c(cc3c1OCO3)C13C=CC(OC)CC1N(C2)CC3O (configuration not stated),i,i
COC(=O)[C@]1(C=C2c3ccccc3C[C@H](OC)[C@@H]2C)[C@@H]2CC=C[C@@H]21,i[8.59 µM],i[8.59 µM]
ClC1=C(Cl)C(Cl)(C2(Cl)C(Cl)=C(Cl)C(Cl)=C2Cl)C(Cl)=C1Cl,?,3.16µM
Cc1ccc(O)cc1Nc1ccnc2cc(-c3ccccn3)ccc12,?,14µM
CCCCN1CC(COc2ccccc2)Oc2cc(Br)ccc2S1(=O)=O (configuration not stated),i,?
CCc1cc2c(nc1CC)CCN(CCC(C)=NOC[C@@H](C)[C@H](OCc1ccccc1)C(C)C)C2,i[8.59 µM],i[8.59 µM]
CCOC(=O)[C@H](CCc1ccccc1)N[C@H]1CCc2ccccc2N(CC(=O)O)C1=O,i,14µM!
NCCCCCCCCCCNS(=O)(=O)c1cccc2c(Cl)cccc12,?,i
O=C(NN=C1C[C@@H](O)[C@H](O)[C@H]2[C@@H]3C(=O)N(C[C@@H]4CCCO4)C(=O)[C@@H]3CC[C@H]12)OCc1ccccc1,nt,i[8.59 µM]
CCCCC[C@H](O)CC(=O)CCc1ccc(O)c(OC)c1,i,i
C[C@H]1CC[C@H]2C(=O)N(Cc3ccccc3)C[C@@H](O)CN2[C@H]1c1ccc(Br)cc1,i[8.59 µM],i[8.59 µM]
Cc1cccc(CNc2nc(-c3ccccc3CN(C)C)nc3ccccc23)c1,?,11.2µM
CN1[C@@H](C[C@@H](O)c2ccccc2)CCC[C@@H]1C[C@H](O)c1ccccc1,i,?
NCCNC(=O)c1ccc(Cl)cc1,i,i
CC[N+]1(C)[C@@H]2CC[C@H]1CC(OC(=O)[C@H]1CC[C@@](C(=O)OC3C[C@H]4CC[C@@H](C3)[N+]4(C)CC)(c3ccccc3)c3ccccc31)C2 (some centres not stated),i,i
O=C(OCc1cn([C@H]2CN(C(=O)C3CCCCC3)[C@@H](c3ccc(Cl)cc3)C[C@H]2O)nn1)c1ccccc1,i,i
C[C@@H]1CC[C@H]2C(=O)N(Cc3cccc([N+](=O)[O-])c3)C[C@H](O)CN2[C@@H]1c1cccc(Br)c1,nt,i[8.59 µM]
O=C(NN=C1C[C@@H](O)[C@H](O)[C@H]2[C@@H]3C(=O)N(C[C@@H]4CCCO4)C(=O)[C@@H]3CC[C@@H]12)OCc1ccccc1,nt,i[8.59 µM]
SMILES,LASV entry inh,Marburg entry
CCC(=O)Nc1ccc(C)c(-c2ccc(C(=O)NCC3CC3)cc2)c1,i,i
C[C@@H]1CN(CCCn2c3ccccc3c3ccccc32)C[C@H](C)N1,17.8µM,7.94µM
CCCCNc1ccc(C(=O)OCCN(C)C)cc1,i,?
C#CCN(C[C@H](NC(=O)OC(C)(C)C)C(C)C)S(=O)(=O)c1ccc(Br)cc1F,i,i
COC(=O)CC=C[C@@H](C)[C@@H](C=NOC[C@@H](O)COCc1ccco1)NS(=O)(=O)c1ccc(C)cc1,i[8.59 µM],i[8.59 µM]
Oc1ccc([C@H]2CNCc3c2ccc(O)c3O)cc1O,i,6.31µM
O=C(O)c1ccccc1-c1c2ccc(=O)cc-2oc2cc(O)ccc12,i,i
CC(C)c1nc(CN(C)C(=O)N[C@H](C(=O)N[C@@H](Cc2ccccc2)C[C@H](O)[C@H](Cc2ccccc2)NC(=O)OCc2cncs2)C(C)C)cs1,7.08µM!,?
Cc1cc2c(nc1C)CCCCN2C[C@H](C)ON=C[C@@H](C)[C@H](OCc1ccccc1)C(C)C,i[8.59 µM],?
COc1cccc([C@H]2Oc3ccc(OC)cc3C(=NO[C@@H](C)c3cc(-c4c(C)cc(C)cc4C)no3)[C@H]2O)c1,i[8.59 µM],i[8.59 µM]
COc1ccc(C(CCN2CCOCC2)c2c(OC)cc(OC)c3c(-c4ccccc4)cc(=O)oc23)cc1 (configuration not stated),?,22µM
O[N+]1=CC=CCC1=S.On1ccccc1=S.[Zn],3.5µM,4.5µM
COc1ccc(COC(=O)NN=C2C[C@@H](O)[C@@H](O)[C@@H]3[C@H]4C(=O)N(Cc5ccccc5)C(=O)[C@@H]4CC[C@@H]23)cc1,?,i[8.59 µM]
CC(=O)OC1C[C@@]2(C)C(c3ccoc3)OC(=O)C3O[C@@]32[C@]2(C)C(OC(C)=O)CC3C(C)(C)C(OC(C)=O)CC(OC(C)=O)[C@@]3(C)C12 (some centres not stated),i,i
NCCc1c[nH]c2ccc(O)cc12,i,i
C=CCN=C1NC(c2cccc(F)c2)C(C(=O)OC)=C(C)N1Cc1ccccc1 (configuration not stated),i[8.59 µM],?
CN1CC[C@]2(C)c3cc(O)ccc3N(C)[C@@H]12,i,11.2µM
CCC(=O)O[C@@](Cc1ccccc1)(c1ccccc1)[C@@H](C)CN(C)C,i,i
C=CCC12OC3(OC)CC1[C@H](C)[C@@H](c1ccccc1)C2[C@@]3(C)O (some centres not stated),i[8.59 µM],i[8.59 µM]
COCCN1C(=O)NC(c2cccc(C(F)(F)F)c2)C(C(=O)OC)=C1C (configuration not stated),i[8.59 µM],i[8.59 µM]
N#Cc1c(NC(=O)CN2CCOCC2)sc2c1CCCC2,i,i
COC(=O)[C@H]1Cc2c([nH]c3ccccc23)CN1C(=O)COc1ccc2c(C)cc(=O)oc2c1,i,i
Oc1ccc(Cl)cc1Sc1cc(Cl)ccc1O,13µM,?
C=CCCC1(C(=O)c2ccccc2)C(=O)C(CC=C(C)C)=C(OC)C(CC=C(C)C)(CCC=C(C)C)C1=O (configuration not stated),nt,i[8.59 µM]
CCCC[C@@H](C=O)NC(=O)[C@H](CC(C)C)NC(=O)OCc1ccccc1,20µM,?
CSC[C@H]1CN(CCc2ccccc2)C(=O)[C@H]1CC(=O)Nc1ccccc1,i,i
COC(=O)C1=CO[C@@H](C)[C@H]2CN3CCc4c([nH]c5ccccc45)[C@@H]3C[C@H]12,i,?
CCOC(=O)[C@@]1([C@@H](NC(=O)OC)c2ccco2)CCCC1=O,i[8.59 µM],i[8.59 µM]
CC(=O)[C@]1(O)Cc2c(O)c3c(c(O)c2[C@@H](O[C@H]2C[C@H](N)[C@H](O)[C@H](C)O2)C1)C(=O)c1c(O)cccc1C3=O,nt,0.056µM

# Assay outcomes deposited in PubChem BioAssay by National Center for Advancing Translational Sciences (NCATS).
